# Compound activity: PubChem BioAssay, National Center for Advancing Translational Sciences (NCATS)
# KB-3-1 cytotox – KB-3-1 parental cell cytotoxicity | 400,000 tested, 1.4% active | KB-3-1 viability, CellTiter-Glo ATP luminescence, 72 h | AID 1347075 | Potency, µM (top dose mostly 46.1 µM), usual class: cytotoxic; also: nearly all actives have a fitted effect of over 60% in size
#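 72 h, 37 °C compound treatment of KB-3-1 parental cells; CellTiter-Glo added, 10 min, luminescence read. Data corrected against DMSO-only plates and normalized before curve fitting.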
# MCF10A rerep – DNA re-replication induction in MCF 10a cells. MCF 10A DNA re-replication, Hoechst nuclear intensity, 48 h. Potency, µM (titrated, usually from 46.1 µM), hits mostly activators. 350,000 tested, 2.9% active. AID 624296; also: nearly all actives have a fitted effect of over 50% in size
# HT1080NT lethal – kills 2HG-producing HT-1080-NT fibrosarcoma cells; 360,000 tested, 1.6% active; Potency, µM (titrated, usually from 46.1 µM), hits mostly cytotoxic; AID 686970; HT-1080-NT fibrosarcoma viability, CellTiter-Glo ATP luminescence, 48 h;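 also: NT is the 2HG producing partner of a matched IDH1 knockdown line; nearly all actives have a fitted effect of over 55% in size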
#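 Viability of the 2HG-overproducing fibrosarcoma line after 48 hours of compound exposure at 37 degrees C was determined by luminescence with CellTiter-Glo, and concentration-effect curves were then fitted and categorized.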
# SW480 rerep – DNA re-replication induction in SW480 cells; SW480 DNA re-replication, Hoechst DNA content imaging, 48 h; Potency, µM (top dose mostly 46.1 µM), actives largely listed as activators; 340,000 tested, 1.8% active; also: nearly all actives have a fitted effect of over 55% in size
#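 Treated cells incubate 48 hr (37 C, 5% CO2), are stained 40 min with Hoechst, and nuclear fluorescence is enumerated; a rise in nuclei with high DNA signal marks re-replication.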
# KB-V1 cytotox – KB-V1 MDR subline cytotoxicity; KB-V1 MDR cells viability, CellTiter-Glo, 72 h; Potency, µM (titrated, usually from 46.1 µM), usual class: cytotoxic; 400,000 tested, 3.4% active; AID 1347076; also: nearly all actives have a fitted effect of over 60% in size
#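 qHTS viability screen in drug-selected KB-V1 MDR cells: 72 h compound treatment at 37 degrees C, ATP luminescence end point.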
# HT1080 IDH1KD tx – HT-1080 IDH1 knockdown cell toxicity (counter line) | HT-1080 IDH1 knockdown viability, ATP luminescence, 48 h | AID 686971 | 360,000 tested, 2% active | Potency, µM (series often up to 46.1 µM), usual class: cytotoxic
#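 After a 2 h attachment period, IDH1KD HT-1080 cells took pin-transferred compound for 48 h at 37 °C; ATP-based luminescence after 10 min room-temperature reagent incubation reported viability.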
# Hits are given with their value; – = inactive; ? = inconclusive; · = no result given; ! = repeats disagree; [ ] = remark or other dose. Most compounds without a hit are left out; they make up all but 8% or so of the library. Calls follow the shape of the dose curve; as a rule, active = well fitted curve in the direction sought with a large enough effect; inconclusive = small, poorly fitted or top-dose-only effect, or another doubt; inactive = no such curve, though single readings can be large; an effect the other way counts as inactive or inconclusive.
SMILES,KB-3-1 cytotox,MCF10A rerep,HT1080NT lethal,SW480 rerep,KB-V1 cytotox,HT1080 IDH1KD tx
COc1cccc(OCCNc2cc(N3CCCCC3)ccc2[N+](=O)[O-])c1,–,–,–,–,?,–
Cc1oc(C(C)(C)C)cc1C(=O)Nc1ccc2c(c1)OCO2,–,–,–,–,–,–
CO[C@@H]1CN(C)C(=O)c2ccc(NC(=O)C3CCC3)cc2OC[C@H](C)N(CC2CCCCC2)C[C@H]1C,–,·,?,·,?,?
Cc1ccc2nc(-c3sc4nc(C)ccc4c3N)[nH]c2c1,–,16µM,–,?,–,–
Cc1ccc(NS(=O)(=O)c2cc(C(=O)N3CCc4ccccc4C3)ccc2Cl)cc1,–,?,?,?,16µM,–
Cc1ccc(-n2cc(C(=O)OCc3ccc(Cl)cc3)c3ccccc3c2=O)cc1,–,·,·,·,–,·
O=C(CCl)N1CCN(S(=O)(=O)c2ccc3c(c2)OCCCO3)CC1,?,4.1µM,–[9.24 µM],?,–,?
CCOC(=O)c1cc2sccc2n1CC(=O)N1CCCc2ccccc21,–,–,–,–,?,–
COc1ccc(CC(N)c2csc(NC(=O)C(c3ccccc3)c3ccccc3)n2)cc1 (stereo not drawn),?,·,?,·,20.6µM,20.6µM
CN(Cc1ccccc1F)c1nc(-c2cccs2)nc2ccccc12,–,13µM,–,?,?,–
CC(=O)N1CCc2cc(Br)cc(S(=O)(=O)NCCc3ccc(Cl)cc3)c21,–,·,·,·,–,·
CCOC(=O)CCc1c(C)c2ccc3c(c2oc1=O)CN(CCCO)CO3,–,7.31µM,–,?,–,–
CCn1c(/C=C/c2cc(Br)ccc2O)nc2ccccc2c1=O,?,16µM,–,?,–,–
O=[N+]([O-])c1ccc(OCc2nnc(-c3ccccc3)o2)cc1,–,–,–,–,–,–
Cc1ccccc1NC(=O)c1cccc2nc3ccccc3nc12,?,?,–,18µM,?,–
Cc1ccc2c(c1)-c1onc(C(=O)N(C)c3cccc(C(F)(F)F)c3)c1CO2,?,·,·,·,–,·
CCCCCCCCN1C(=O)[C@H](CC(=O)NCC23CC4CC(CC(C4)C2)C3)C[C@@]2(C(=O)OCC)CCCC=C12,16µM,·,–,·,–,–
Cc1ccc(Cl)cc1N1CCN(S(=O)(=O)c2ccc3c(c2)NC(=O)C(C)C(=O)N3)CC1 (stereo not drawn),–,18.4µM,?,–,–,–
COc1ccc(-c2oc3cc(O)c(OC)c(O)c3c(=O)c2OC)cc1O,0.82µM,?,0.411µM,?,0.651µM,0.581µM
O=C(CSc1nc2ccc(N3CCOCC3)cc2c(=O)n1CCc1ccccc1)NCC1CCCO1 (stereo not drawn),–,23.1µM,–,–,–,–
Cc1ccc(C(=O)Cc2nc3ccccc3[nH]2)cc1,–,–,–,–,–,–
COc1ccc(CC(=O)Nc2cccc3c2CCCC3)cc1,–,–,–,–,–,–
Cc1cccn2c(=O)c3cc(C(=O)NC(C)c4ccccc4)c(=N)n(CCCn4ccnc4)c3nc12 (stereo not drawn),?,21µM,?,16µM,–,?
CCOc1ccc(-c2nnc3n2N=C(c2ccc(OC)cc2)CS3)cc1,–,–,–,–,–,–
C/C(CCc1ccccc1)=N\NC(=O)C(=O)Nc1cccc(Cl)c1,–,0.26µM,–,–,–,–
SMILES,KB-3-1 cytotox,MCF10A rerep,HT1080NT lethal,SW480 rerep,KB-V1 cytotox,HT1080 IDH1KD tx
O=C(Nc1ccccc1-c1cn2c(CN3CCNCC3)csc2n1)c1cnc2ccccc2n1,–,·,·,·,?,·
Cc1coc2c1c(C)cc1oc(=O)cc(C)c12,–,·,·,·,–,·
O=C(NCCN1CCN(c2ccccc2)CC1)c1cccn2c(=O)c3ccccc3nc12,–,–,–,–,?,–
Cc1ccc(-c2n[nH]c(=S)n2Cc2ccccc2)cc1,–,–,?,?,?,?
CCc1nnc(NC(=O)CCS(=O)(=O)c2ccccc2)s1,–,14.6µM,–,18.4µM,–,–
Cc1ccc(-n2cc(-c3ccccc3)c3c(N4CCOCC4)ncnc32)cc1,–,18.4µM,?,?,?,?
CCOc1cc(C(=O)NCCc2sc(-c3ccc(F)cc3)nc2C)cc(OCC)c1OCC,–,·,·,·,–,·
CC(C)n1nc(C(=O)OCC(=O)N2CC(=O)Nc3ccccc32)c2ccccc2c1=O,–,–,–,–,–,–
CCOC(=O)Nc1ccc2c(CN3C(=O)NC(CC)(CC)C3=O)cc(=O)oc2c1,–,–,–,–[9.22 µM],–,–
Brc1ccc(/C=C2\C=Cc3ccccc32)cc1,–,·,·,·,–,·
CCCC(=O)Nc1ccc2c(c1)nc(CN1CCN(C(=O)OCC)CC1)n2CC,3.26µM,7.31µM,?,9.2µM,–,?
CCOc1cc(CNc2ccc(O)cc2)ccc1OCc1ccc(Cl)cc1Cl,–,?,–,?,?,–
Oc1ccc(CN2CCN(Cc3ccccc3)CC2)c2cccnc12,?,–,?,?,–,–
CN(C)c1ccc(/C=C/c2ccnc3c(O)cccc23)cc1,?,·,·,·,–,·
CCCCOCCCNC(=O)C1CCCCC1,–,12µM,–,?,–,–
CCn1c(-c2ccc(Cl)cc2)n[nH]c1=S,?,–,?,–,10µM,?
COc1cc(C(=O)NC2CCCc3c2cnn3-c2ccccc2F)cc(OC)c1OC (stereo not drawn),?,–,–,–,?,–
Cc1cc2ccc3ccccc3c2cc1CN(C)C,–,–,32.6µM,7.31µM,–,18.4µM
CCOCc1nnc(NC(=O)c2c(-c3ccccc3)noc2C)s1,–,–,–,–,–,–
COc1cc2c(cc1OC)C(c1ccc(SC)cc1)CC(=O)N2 (stereo not drawn),–,4.61µM,–,–,–,–
CCCn1c(NC(=O)c2ccccc2)nc2ccccc21,?,–,–,–,15µM,–
O=C(c1ccc(Cl)c(S(=O)(=O)N2CCCC2)c1)N1CCN(c2ccccn2)CC1,–,–,–,–,–,–
Cc1cc(C)cc(NC(=O)C(C)N2Cc3ccccc3C2=O)c1 (stereo not drawn),–,·,·,·,–,·
Cc1ccc(S(=O)(=O)N2CCCCC2C(=O)N2CCN(Cc3ccccc3)CC2)cc1 (stereo not drawn),?,?,–,–,4.6µM,–
Cc1ccc2oc(=O)c3cc(C(=O)NCCCOC(C)C)sc3c2c1,–,·,·,·,–,·
COc1ccc(Nc2nc(C)nc3sc4c(c23)CCC4)cc1O,?,?,?,?,5.8µM,–
